Assay results published in ChEMBL document CHEMBL1961873, “Compounds: GSK PKIS; Assays: Nanosyn kinase panel” (2012).

How the values were obtained:
[1] = target: Calcium/calmodulin-dependent protein kinase type II subunit alpha (Homo sapiens) (UniProt Q9UQM7); settings: at 1 µM;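 also: reported value is a mean percent inhibition of CAMK2A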
[2] = target: Calcium/calmodulin-dependent protein kinase type II subunit delta (Homo sapiens) (UniProt Q13557); settings: at 0.1 µM
[3] = target: Calcium/calmodulin-dependent protein kinase type II subunit delta (Homo sapiens) (UniProt Q13557); settings: at 1 µM
[4] = target: T1, Calcium/calmodulin-dependent protein kinase type IV (Homo sapiens) (UniProt Q16566); settings: at 0.1 µM
T1 sequence (whole entry): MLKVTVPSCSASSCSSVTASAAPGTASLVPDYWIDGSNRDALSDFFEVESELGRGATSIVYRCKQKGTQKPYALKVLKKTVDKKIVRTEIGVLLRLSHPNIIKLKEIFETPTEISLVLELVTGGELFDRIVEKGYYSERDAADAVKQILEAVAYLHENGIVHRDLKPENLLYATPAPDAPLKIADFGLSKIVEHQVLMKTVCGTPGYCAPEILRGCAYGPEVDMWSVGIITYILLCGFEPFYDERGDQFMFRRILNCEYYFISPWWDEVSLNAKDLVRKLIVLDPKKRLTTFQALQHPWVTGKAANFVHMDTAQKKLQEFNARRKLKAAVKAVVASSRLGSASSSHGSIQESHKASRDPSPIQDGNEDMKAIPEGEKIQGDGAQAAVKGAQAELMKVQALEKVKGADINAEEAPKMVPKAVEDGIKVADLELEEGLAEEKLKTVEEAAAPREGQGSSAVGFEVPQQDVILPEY

[5] = target: T1, Calcium/calmodulin-dependent protein kinase type IV (Homo sapiens); settings: at 1 µM
[6] = target: T2, Serine/threonine-protein kinase Chk1 (Homo sapiens) (UniProt O14757); settings: at 0.1 µM
T2 sequence (whole entry): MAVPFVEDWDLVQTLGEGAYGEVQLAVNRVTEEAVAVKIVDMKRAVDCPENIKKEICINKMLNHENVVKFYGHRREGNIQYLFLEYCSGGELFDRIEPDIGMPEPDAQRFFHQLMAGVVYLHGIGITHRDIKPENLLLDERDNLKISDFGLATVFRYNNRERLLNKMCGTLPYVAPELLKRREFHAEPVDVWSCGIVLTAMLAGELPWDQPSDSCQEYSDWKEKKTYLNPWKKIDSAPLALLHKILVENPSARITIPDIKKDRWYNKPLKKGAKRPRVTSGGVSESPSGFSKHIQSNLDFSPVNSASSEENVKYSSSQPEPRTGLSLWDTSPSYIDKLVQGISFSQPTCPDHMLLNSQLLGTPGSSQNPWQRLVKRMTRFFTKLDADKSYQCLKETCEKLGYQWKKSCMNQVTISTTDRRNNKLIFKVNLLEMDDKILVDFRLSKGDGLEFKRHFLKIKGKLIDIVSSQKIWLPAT

[7] = target: T2, Serine/threonine-protein kinase Chk1 (Homo sapiens); settings: at 1 µM
[8] = target: Serine/threonine-protein kinase Chk2 (Homo sapiens) (UniProt O96017); settings: at 0.1 µM
Chain of Serine/threonine-protein kinase Chk2 (Homo sapiens) (O96017 whole entry): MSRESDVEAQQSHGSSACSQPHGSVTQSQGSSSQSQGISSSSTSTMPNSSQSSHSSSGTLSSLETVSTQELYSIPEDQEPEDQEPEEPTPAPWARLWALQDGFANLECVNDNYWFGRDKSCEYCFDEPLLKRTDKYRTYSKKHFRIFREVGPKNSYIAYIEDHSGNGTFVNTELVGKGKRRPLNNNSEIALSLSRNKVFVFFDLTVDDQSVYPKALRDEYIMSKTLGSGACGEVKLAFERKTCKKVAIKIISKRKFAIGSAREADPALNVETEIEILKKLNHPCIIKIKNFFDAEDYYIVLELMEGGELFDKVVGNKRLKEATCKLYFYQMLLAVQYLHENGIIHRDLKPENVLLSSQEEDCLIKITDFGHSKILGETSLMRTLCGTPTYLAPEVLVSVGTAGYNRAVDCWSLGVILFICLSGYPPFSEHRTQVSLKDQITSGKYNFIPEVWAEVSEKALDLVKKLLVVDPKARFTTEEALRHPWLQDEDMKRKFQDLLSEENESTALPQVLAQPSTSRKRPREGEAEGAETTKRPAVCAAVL

[9] = target: Serine/threonine-protein kinase Chk2 (Homo sapiens) (UniProt O96017); settings: at 1 µM
[10] = target: Death-associated protein kinase 1 (Homo sapiens) (UniProt P53355); settings: at 0.1 µM
Chain of Death-associated protein kinase 1 (Homo sapiens) (P53355 whole entry, looked up): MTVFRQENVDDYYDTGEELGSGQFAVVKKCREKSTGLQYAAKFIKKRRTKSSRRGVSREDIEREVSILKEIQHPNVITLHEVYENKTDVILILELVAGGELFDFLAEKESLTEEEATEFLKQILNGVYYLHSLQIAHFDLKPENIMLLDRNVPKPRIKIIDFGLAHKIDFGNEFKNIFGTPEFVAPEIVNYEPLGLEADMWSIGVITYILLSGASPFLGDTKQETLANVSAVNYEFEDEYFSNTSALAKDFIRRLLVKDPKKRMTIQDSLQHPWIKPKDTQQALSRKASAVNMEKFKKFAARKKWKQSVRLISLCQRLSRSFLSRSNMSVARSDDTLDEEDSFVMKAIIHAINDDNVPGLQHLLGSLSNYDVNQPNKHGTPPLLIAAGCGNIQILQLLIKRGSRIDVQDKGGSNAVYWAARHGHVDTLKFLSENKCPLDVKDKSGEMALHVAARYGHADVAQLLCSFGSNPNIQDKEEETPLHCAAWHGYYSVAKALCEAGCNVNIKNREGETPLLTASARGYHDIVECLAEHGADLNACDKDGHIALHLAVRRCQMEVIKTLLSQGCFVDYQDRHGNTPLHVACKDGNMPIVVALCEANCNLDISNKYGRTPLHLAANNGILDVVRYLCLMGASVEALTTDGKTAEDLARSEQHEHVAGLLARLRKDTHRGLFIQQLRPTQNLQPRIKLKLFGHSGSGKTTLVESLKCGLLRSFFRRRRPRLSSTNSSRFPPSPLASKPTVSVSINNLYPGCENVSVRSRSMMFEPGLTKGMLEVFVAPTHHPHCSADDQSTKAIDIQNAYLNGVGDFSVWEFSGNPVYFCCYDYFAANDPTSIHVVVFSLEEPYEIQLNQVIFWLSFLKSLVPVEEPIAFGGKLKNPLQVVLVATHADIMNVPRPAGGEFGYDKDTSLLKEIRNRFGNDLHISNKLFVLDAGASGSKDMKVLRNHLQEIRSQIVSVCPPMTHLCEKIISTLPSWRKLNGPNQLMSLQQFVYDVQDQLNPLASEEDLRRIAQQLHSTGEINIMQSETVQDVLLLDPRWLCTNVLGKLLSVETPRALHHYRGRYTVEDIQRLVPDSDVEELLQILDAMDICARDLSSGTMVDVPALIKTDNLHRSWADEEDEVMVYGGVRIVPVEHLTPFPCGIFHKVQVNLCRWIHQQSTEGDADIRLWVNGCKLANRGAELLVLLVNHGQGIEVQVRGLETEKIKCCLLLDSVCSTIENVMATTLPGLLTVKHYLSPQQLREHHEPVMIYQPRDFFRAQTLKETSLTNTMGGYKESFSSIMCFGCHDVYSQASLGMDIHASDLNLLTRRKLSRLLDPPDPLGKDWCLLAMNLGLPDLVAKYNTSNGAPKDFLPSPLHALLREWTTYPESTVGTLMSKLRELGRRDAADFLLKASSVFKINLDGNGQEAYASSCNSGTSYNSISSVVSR

[11] = target: Death-associated protein kinase 1 (Homo sapiens) (UniProt P53355); settings: at 1 µM
[12] = target: T3, Serine/threonine-protein kinase DCLK2 (Homo sapiens) (UniProt Q8N568); settings: at 0.1 µM
T3 sequence (whole entry): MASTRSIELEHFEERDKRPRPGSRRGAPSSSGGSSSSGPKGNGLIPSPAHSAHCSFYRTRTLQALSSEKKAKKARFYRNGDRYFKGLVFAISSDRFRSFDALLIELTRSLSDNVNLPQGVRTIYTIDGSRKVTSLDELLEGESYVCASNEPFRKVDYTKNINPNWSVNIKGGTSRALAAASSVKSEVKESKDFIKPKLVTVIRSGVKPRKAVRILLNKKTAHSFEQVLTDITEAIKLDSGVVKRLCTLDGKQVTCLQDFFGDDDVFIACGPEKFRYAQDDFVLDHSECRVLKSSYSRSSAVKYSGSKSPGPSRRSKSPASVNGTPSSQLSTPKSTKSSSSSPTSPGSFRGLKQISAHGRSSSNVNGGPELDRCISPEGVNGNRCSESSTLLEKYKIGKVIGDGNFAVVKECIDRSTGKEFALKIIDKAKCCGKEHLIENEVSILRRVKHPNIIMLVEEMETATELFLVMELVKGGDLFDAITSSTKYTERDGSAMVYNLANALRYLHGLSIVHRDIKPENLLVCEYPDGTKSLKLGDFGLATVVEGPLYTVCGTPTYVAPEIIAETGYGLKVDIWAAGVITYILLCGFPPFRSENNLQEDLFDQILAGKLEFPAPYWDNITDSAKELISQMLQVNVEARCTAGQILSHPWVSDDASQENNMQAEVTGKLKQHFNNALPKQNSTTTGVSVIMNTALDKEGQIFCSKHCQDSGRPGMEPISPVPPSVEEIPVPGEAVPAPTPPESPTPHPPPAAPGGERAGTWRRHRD

[13] = target: T3, Serine/threonine-protein kinase DCLK2 (Homo sapiens); settings: at 1 µM
[14] = target: MAP kinase-activated protein kinase 2 (Homo sapiens) (UniProt P49137); settings: at 0.1 µM
Chain of MAP kinase-activated protein kinase 2 (Homo sapiens) (P49137 whole entry, looked up): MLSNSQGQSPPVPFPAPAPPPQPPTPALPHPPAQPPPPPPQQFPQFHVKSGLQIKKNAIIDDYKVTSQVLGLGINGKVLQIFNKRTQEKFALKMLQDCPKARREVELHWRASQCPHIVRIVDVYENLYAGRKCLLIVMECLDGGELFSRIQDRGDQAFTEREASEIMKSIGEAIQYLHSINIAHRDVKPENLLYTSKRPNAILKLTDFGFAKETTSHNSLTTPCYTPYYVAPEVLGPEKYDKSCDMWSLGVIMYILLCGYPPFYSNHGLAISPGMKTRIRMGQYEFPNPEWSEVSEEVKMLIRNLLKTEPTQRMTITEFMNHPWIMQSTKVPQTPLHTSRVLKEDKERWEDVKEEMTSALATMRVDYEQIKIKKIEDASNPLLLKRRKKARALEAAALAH

[15] = target: MAP kinase-activated protein kinase 2 (Homo sapiens) (UniProt P49137); settings: at 1 µM
[16] = target: MAP kinase-activated protein kinase 3 (Homo sapiens) (UniProt Q16644); settings: at 0.1 µM
[17] = target: MAP kinase-activated protein kinase 3 (Homo sapiens) (UniProt Q16644); settings: at 1 µM
[18] = target: Serine/threonine-protein kinase MARK1 (Homo sapiens) (UniProt Q9P0L2); settings: at 0.1 µM
Chain of Serine/threonine-protein kinase MARK1 (Homo sapiens) (Q9P0L2 whole entry, looked up): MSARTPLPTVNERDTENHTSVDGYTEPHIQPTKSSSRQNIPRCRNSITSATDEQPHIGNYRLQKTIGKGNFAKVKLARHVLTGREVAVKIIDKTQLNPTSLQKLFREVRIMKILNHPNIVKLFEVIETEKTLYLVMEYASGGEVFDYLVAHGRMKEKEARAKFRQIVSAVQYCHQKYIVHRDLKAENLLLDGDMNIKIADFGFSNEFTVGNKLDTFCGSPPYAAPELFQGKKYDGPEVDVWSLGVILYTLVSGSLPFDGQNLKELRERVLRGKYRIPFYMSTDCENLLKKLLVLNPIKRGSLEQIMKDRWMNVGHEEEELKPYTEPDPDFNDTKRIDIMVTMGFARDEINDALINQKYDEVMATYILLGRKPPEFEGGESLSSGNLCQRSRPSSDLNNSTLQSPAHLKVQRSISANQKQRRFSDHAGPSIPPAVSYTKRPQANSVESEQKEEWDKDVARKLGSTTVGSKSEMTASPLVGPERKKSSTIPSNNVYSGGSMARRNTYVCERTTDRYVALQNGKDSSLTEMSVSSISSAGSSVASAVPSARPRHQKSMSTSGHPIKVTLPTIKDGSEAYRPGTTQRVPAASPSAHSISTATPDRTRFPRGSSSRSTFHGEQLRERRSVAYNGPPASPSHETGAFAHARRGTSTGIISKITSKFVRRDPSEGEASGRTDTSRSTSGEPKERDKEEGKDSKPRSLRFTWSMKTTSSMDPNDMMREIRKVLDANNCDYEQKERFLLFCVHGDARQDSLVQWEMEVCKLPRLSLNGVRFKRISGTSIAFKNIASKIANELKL

[19] = target: Serine/threonine-protein kinase MARK1 (Homo sapiens) (UniProt Q9P0L2); settings: at 1 µM
[20] = target: MAP/microtubule affinity-regulating kinase 3 (Homo sapiens) (UniProt P27448); settings: at 0.1 µM;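 also: mean percent inhibition of MARK3 kinase activity, measured within the GSK PKIS screening panel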
Chain of MAP/microtubule affinity-regulating kinase 3 (Homo sapiens) (P27448 whole entry, looked up): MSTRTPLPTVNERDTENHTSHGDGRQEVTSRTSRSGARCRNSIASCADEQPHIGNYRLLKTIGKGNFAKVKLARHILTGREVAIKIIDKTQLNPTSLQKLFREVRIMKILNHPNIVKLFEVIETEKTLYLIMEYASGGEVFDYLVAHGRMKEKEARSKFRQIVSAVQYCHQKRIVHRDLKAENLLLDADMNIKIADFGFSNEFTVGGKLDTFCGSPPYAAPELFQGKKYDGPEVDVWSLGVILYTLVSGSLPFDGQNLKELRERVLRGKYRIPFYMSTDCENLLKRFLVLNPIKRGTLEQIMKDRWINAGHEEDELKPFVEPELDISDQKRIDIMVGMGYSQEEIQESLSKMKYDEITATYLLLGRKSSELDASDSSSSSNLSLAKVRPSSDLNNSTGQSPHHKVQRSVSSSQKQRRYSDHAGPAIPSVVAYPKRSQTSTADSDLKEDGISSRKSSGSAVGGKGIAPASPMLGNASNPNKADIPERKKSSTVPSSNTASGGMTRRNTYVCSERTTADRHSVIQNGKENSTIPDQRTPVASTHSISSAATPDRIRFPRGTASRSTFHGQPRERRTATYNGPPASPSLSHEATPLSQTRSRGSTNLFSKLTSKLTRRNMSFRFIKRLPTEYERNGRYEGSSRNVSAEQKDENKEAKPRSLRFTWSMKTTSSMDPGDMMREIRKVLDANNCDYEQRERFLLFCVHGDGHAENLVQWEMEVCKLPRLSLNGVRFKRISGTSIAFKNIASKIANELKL

Chain of Calcium/calmodulin-dependent protein kinase type II subunit delta (Homo sapiens) (Q13557 whole entry): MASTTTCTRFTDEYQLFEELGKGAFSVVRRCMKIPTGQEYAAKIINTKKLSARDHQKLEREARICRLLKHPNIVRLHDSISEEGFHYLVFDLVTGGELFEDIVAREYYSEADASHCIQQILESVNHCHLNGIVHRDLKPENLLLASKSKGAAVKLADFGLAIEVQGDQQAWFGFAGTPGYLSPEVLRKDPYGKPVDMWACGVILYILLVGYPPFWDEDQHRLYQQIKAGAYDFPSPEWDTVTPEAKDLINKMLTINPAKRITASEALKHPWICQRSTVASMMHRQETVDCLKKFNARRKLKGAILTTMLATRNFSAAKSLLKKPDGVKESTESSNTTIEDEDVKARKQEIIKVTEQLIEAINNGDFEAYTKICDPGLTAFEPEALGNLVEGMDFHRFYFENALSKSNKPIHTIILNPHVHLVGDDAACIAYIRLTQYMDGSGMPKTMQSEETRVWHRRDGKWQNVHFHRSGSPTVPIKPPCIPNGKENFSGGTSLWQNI
Chain of Calcium/calmodulin-dependent protein kinase type II subunit alpha (Homo sapiens) (Q9UQM7 whole entry): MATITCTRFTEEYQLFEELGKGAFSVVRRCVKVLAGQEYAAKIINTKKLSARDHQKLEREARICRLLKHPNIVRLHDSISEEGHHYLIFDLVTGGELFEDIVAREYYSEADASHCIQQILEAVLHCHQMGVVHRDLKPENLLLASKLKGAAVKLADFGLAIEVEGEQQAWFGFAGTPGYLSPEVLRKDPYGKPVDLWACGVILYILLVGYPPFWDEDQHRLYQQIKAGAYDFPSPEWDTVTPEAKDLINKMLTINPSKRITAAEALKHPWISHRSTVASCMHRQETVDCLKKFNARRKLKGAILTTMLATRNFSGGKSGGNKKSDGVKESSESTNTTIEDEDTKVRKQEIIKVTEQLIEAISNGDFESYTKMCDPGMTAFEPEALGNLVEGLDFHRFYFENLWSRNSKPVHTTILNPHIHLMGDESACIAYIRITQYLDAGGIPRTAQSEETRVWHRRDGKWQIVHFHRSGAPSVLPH

SMILES	inhibition [1]	inhibition [2]	inhibition [3]	inhibition [4]	inhibition [5]	inhibition [6]	inhibition [7]	inhibition [8]	inhibition [9]	inhibition [10]	inhibition [11]	inhibition [12]	inhibition [13]	inhibition [14]	inhibition [15]	inhibition [16]	inhibition [17]	inhibition [18]	inhibition [19]	inhibition [20]
CN1CCN(C(=O)c2ccc(NC(=O)Nc3ccc(N(C)c4ccnc(Nc5ccc(CS(C)(=O)=O)cc5)n4)cc3)cc2)CC1	3.13%	1.38%	3.39%	1.22%	1.48%	1.47%	2.64%	5.54%	39.4%	2.86%	2.64%	-0.43%	0.81%	0.81%	1.86%	2.24%	3.23%	1.73%	15.2%	2.96%
NC(=O)c1sc(-n2cnc3ccccc32)cc1OCc1ccccc1Br	3.18%	3.32%	7.99%	0.49%	2.57%	9.58%	13.2%	7.49%	10.5%	12.3%	10.6%	-1%	-0.82%	4.58%	6.13%	8.98%	12.7%	2.32%	5.92%	-0.1%
OCc1ccc(-c2nc(-c3ccccn3)c(-c3ccc4c(c3)OCO4)[nH]2)cc1	5.43%	4.96%	4.65%	0.02%	-0.32%	3.36%	3.17%	3.25%	4.36%	4.31%	6.09%	2.19%	2.76%	1.95%	1.87%	3.91%	6.87%	4.66%	4.32%	4.6%
CN(C)c1cc2c(Nc3ccc4c(cnn4Cc4ccccc4)c3)ncnc2cn1	2.41%	2.28%	2.7%	1.84%	0.37%	2.49%	5.16%	3.91%	17.9%	2.91%	4%	0.57%	-0.18%	1.53%	1.29%	2.73%	2.81%	2.96%	3.22%	0.52%
NS(=O)(=O)c1ccc(N/N=C2\C(=O)Nc3ccc(Cl)cc32)cc1	4.05%	2.98%	4.81%	-0.73%	-3.41%	-3.35%	-2.04%	-2.37%	0.53%	-4%	-3.71%	0.73%	1%	-0.88%	-0.73%	-2.03%	-2.76%	3.26%	11.4%	4.4%
NC(=O)c1cccc(Nc2nccc(Nc3cccc(F)c3)n2)c1	0.53%	0.45%	2.08%	1.09%	1.02%	0.04%	1.52%	-0.9%	2.39%	0.65%	-2.63%	-0.56%	0.44%	0.22%	0.05%	1.51%	1.85%	0.81%	2.94%	1.98%
NS(=O)(=O)c1cccc(Nc2cc(-c3ccc(F)cc3)n[nH]2)c1	3.11%	2.57%	7.84%	-1.7%	-3.94%	-1.71%	17.6%	8.44%	11.9%	10.4%	11.9%	0.71%	-0.18%	4.39%	4.71%	9.87%	9.68%	3.98%	17.5%	5.25%
